In publication PMC6212790, “How bacterial xenogeneic silencer rok distinguishes foreign from self DNA in its resident genome”:
Over roughly 33,000 sequences, “e-score” has its median near -0.037; the highest 2% begin near 0.34. The list comes from a sample in which the highest values are over-represented; it also holds similar and randomly drawn sequences.

What follows are sequences tested against T1, GST-Rok (full length) (Bacillus subtilis subsp. subtilis str. …, UniProt O34857 1-191) (assay: protein binding microarray; Rok is a gene silencer of Bacillus subtilis; high values mean tight binding). Conditions: protein: recombinant; tags: GST (pTH5325, pDEST15-Magic modified); dsDNA, one strand shown.
T1 sequence: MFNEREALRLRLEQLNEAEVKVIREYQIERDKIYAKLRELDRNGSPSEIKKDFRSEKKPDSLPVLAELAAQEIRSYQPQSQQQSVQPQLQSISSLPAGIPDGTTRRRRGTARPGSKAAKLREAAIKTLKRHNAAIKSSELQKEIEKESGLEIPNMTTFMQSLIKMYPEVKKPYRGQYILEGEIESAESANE
Procedure, shortened: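 Each has a 25-mer constant primer and a 35-mer variable part from a de Bruijn sequence of order 10, covering every non-palindromic 8-mer at least 32 times (palindromic 16). Preference for each 8-mer is given as a rank-based, unitless enrichment score (E-score). Its range runs from 0.5 (most favored) to −0.5 (most disfavored).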
With CTAACGCA the binding signal was 0.101 E-score. Work on CCTCTTAC yielded a binding signal of -0.169 E-score. Sequence GTGACAAC has a binding signal of -0.0442 E-score. Work on GGTACATA yielded a binding signal of 0.196 E-score. With TCAGGACA the binding signal was -0.136 E-score. With TGGTAAAA the binding signal was 0.354 E-score. With GCTATCTA the binding signal was 0.33 E-score. GAATGGAC was tested, and the binding signal was -0.0766 E-score. For AGCCCTTA, the binding signal was -0.135 E-score. Work on ATCTTTCG yielded a binding signal of 0.109 E-score. AGCTGAAG was tested, and the binding signal was 0.0654 E-score. CGCCGACG showed a binding signal of -0.0281 E-score. AAATTCGT gave a binding signal of 0.226 E-score. In the case of TCTCTGCA, the binding signal is reported as 0.0197 E-score. ACTAGCGG was tested, and the binding signal was 0.188 E-score. For ACTTAACC, the binding signal was 0.121 E-score. Work on CAGTGGTA yielded a binding signal of 0.258 E-score. Sequence AGGTAGTC has a binding signal of 0.0956 E-score. Work on AGTATTAC yielded a binding signal of 0.26 E-score. AGCTACAT was tested, and the binding signal was 0.364 E-score. GGATGTTA was tested, and the binding signal was 0.0229 E-score. Sequence GATTTACC has a binding signal of 0.275 E-score. Work on GTATATCA yielded a binding signal of 0.208 E-score. ATTAACTG gave a binding signal of 0.14 E-score. With CAATGTAC the binding signal was 0.263 E-score. AAGTGGTA showed a binding signal of 0.348 E-score. For AAATAGTT, the binding signal was 0.4 E-score. In the case of ATAGTAAA, the binding signal is reported as 0.397 E-score. CAATAGTC gave a binding signal of 0.101 E-score. GACAATGA gave a binding signal of -0.0569 E-score. For CTAGCTAC, the binding signal was 0.198 E-score. ACTAATTA was tested, and the binding signal was 0.438 E-score. ATGGTACG showed a binding signal of 0.183 E-score. For GCTAGTAC, the binding signal was 0.181 E-score. With AGATAGAC the binding signal was 0.108 E-score. With CAATAACG the binding signal was 0.0291 E-score. With GTTCTCAA the binding signal was 0.0738 E-score. Sequence AGTCCCAT has a binding signal of -0.144 E-score. Work on AAACTACT yielded a binding signal of 0.484 E-score. GTTTTATA gave a binding signal of 0.141 E-score. Sequence CCACTAGC has a binding signal of -0.055 E-score. Sequence ATGTATAA has a binding signal of 0.385 E-score. For CTATAAGC, the binding signal was 0.113 E-score. Sequence CTTCATAC has a binding signal of 0.0169 E-score. CGACAGCG was tested, and the binding signal was -0.036 E-score. Work on TGTCCAAA yielded a binding signal of 0.0695 E-score. ATGGTATC was tested, and the binding signal was 0.165 E-score. ATAGTTAG showed a binding signal of 0.319 E-score. Sequence GTATTCAA has a binding signal of 0.0317 E-score. AAATTCTT was tested, and the binding signal was 0.0789 E-score. CAGTAGAG showed a binding signal of 0.142 E-score. With TCAAGCAA the binding signal was -0.0617 E-score. Sequence CATTCTAA has a binding signal of 0.0993 E-score. AGCTTACG showed a binding signal of -0.0197 E-score. Work on CGTCCTAA yielded a binding signal of -0.0629 E-score. ATATTTTC showed a binding signal of 0.326 E-score. CCTAGTTA was tested, and the binding signal was 0.209 E-score. AATTCTAT gave a binding signal of 0.31 E-score. AACGTTAG gave a binding signal of 0.344 E-score. TTATGCAA gave a binding signal of 0.154 E-score. For AGATTTTA, the binding signal was 0.294 E-score. Work on GAACTGAA yielded a binding signal of -0.118 E-score. Sequence AGCTACAC has a binding signal of 0.191 E-score. ACGTTCTC was tested, and the binding signal was 0.0202 E-score. With CGTGGCTC the binding signal was -0.0956 E-score. ATACGGTA was tested, and the binding signal was 0.348 E-score. Sequence CGCGTTAG has a binding signal of 0.07 E-score. Work on CGTTTTAA yielded a binding signal of 0.191 E-score. Sequence GATTTATA has a binding signal of 0.315 E-score. In the case of TAGATATA, the binding signal is reported as 0.339 E-score. CATTGTTC gave a binding signal of 0.00988 E-score. AAATATGT gave a binding signal of 0.338 E-score. ATCTATAG showed a binding signal of 0.313 E-score. For CACGCTTA, the binding signal was -0.0251 E-score. With GTTAGATA the binding signal was 0.241 E-score. Sequence TATATATA has a binding signal of 0.477 E-score. CAGAGTTA showed a binding signal of -0.0506 E-score. For AAAGTACA, the binding signal was 0.364 E-score. Work on AATGGGTA yielded a binding signal of 0.289 E-score. GTGGTAAA showed a binding signal of 0.192 E-score. In the case of GAGGTAGA, the binding signal is reported as 0.296 E-score. Sequence ATATATTA has a binding signal of 0.467 E-score. In the case of ATGTCGCG, the binding signal is reported as -0.0435 E-score. AGTTCTAA gave a binding signal of 0.15 E-score. GTAGTTCA showed a binding signal of 0.217 E-score. CACTAAAA showed a binding signal of 0.293 E-score. With ATGAATTA the binding signal was 0.353 E-score. CGGTAAAA gave a binding signal of 0.278 E-score. CCCGATAC showed a binding signal of 0.00567 E-score. Work on CTCTATCA yielded a binding signal of -0.0321 E-score. For ATAATTTA, the binding signal was 0.397 E-score. In the case of ACCTACAT, the binding signal is reported as 0.271 E-score. For ATATGTTA, the binding signal was 0.395 E-score. Work on ATGTAAAA yielded a binding signal of 0.295 E-score. In the case of AGTAAAAG, the binding signal is reported as 0.19 E-score. Work on CCCGTTTC yielded a binding signal of -0.0198 E-score. For AGTAGGTG, the binding signal was 0.174 E-score. Work on GGAATATA yielded a binding signal of 0.366 E-score. For CTATTGTC, the binding signal was -0.0651 E-score. With CTTTCTAC the binding signal was 0.444 E-score. Sequence ATACTGAA has a binding signal of 0.103 E-score. AAGATGGT was tested, and the binding signal was 0.0131 E-score. Sequence CGAATCTC has a binding signal of -0.0708 E-score. CTATTATC showed a binding signal of 0.214 E-score. With ATAACCAA the binding signal was 0.276 E-score. Sequence CGGTAGAA has a binding signal of 0.417 E-score. For CGCTACTA, the binding signal was 0.28 E-score. With CGTAGTAG the binding signal was 0.204 E-score. With CGAGATAG the binding signal was 0.0866 E-score. TGTATTAA showed a binding signal of 0.241 E-score. Sequence ATAAACTA has a binding signal of 0.361 E-score. CTTAAGTA showed a binding signal of 0.281 E-score. In the case of TAAATATA, the binding signal is reported as 0.394 E-score. For AAGATATA, the binding signal was 0.313 E-score. Sequence GATTATAC has a binding signal of 0.217 E-score. In the case of AAATATCC, the binding signal is reported as 0.127 E-score. For ATAATAAT, the binding signal was 0.372 E-score. CTAAGCAG gave a binding signal of -0.152 E-score. In the case of TAGCTACA, the binding signal is reported as 0.37 E-score. ATAATACC gave a binding signal of 0.174 E-score. AATGTATG showed a binding signal of 0.272 E-score. AGTAGACA gave a binding signal of 0.0413 E-score. Sequence CTAAATTA has a binding signal of 0.252 E-score. Sequence AAGTAACA has a binding signal of 0.207 E-score. With ATACTAGC the binding signal was 0.321 E-score. CCATAAAC was tested, and the binding signal was -0.00276 E-score. For ACTAGAAT, the binding signal was 0.356 E-score. Sequence CTGTATAC has a binding signal of 0.216 E-score. GTCAGTAA showed a binding signal of 0.00175 E-score. ATAGTTGG was tested, and the binding signal was 0.0271 E-score. Work on ATACCTAT yielded a binding signal of 0.333 E-score. CAATGGAG showed a binding signal of -0.17 E-score. CTATATTC gave a binding signal of 0.353 E-score. With AATATCTC the binding signal was 0.203 E-score. In the case of CCGGTCGA, the binding signal is reported as -0.102 E-score. Work on AGATGAAC yielded a binding signal of 0.165 E-score. Work on AGTACTGG yielded a binding signal of 0.156 E-score. ATACTAGA was tested, and the binding signal was 0.349 E-score. GGACGCTA was tested, and the binding signal was 0.000145 E-score. AACTACAG was tested, and the binding signal was 0.337 E-score. With ACTAATTC the binding signal was 0.359 E-score. Sequence ACCTATAT has a binding signal of 0.301 E-score. For GTACTAAA, the binding signal was 0.241 E-score. For AGCGGCTC, the binding signal was -0.196 E-score. For GAATAATA, the binding signal was 0.271 E-score. AGCCCTAA was tested, and the binding signal was -0.164 E-score. With ATACAATG the binding signal was 0.254 E-score. CACTAGAA was tested, and the binding signal was 0.224 E-score. In the case of GATATAGC, the binding signal is reported as 0.0453 E-score. Work on ACTAATAT yielded a binding signal of 0.385 E-score. CATACTCC showed a binding signal of -0.0183 E-score. Sequence CGGTAGAC has a binding signal of -0.0961 E-score. ATAATCTC showed a binding signal of 0.161 E-score. In the case of GATATATA, the binding signal is reported as 0.365 E-score. In the case of GTGGTAGA, the binding signal is reported as 0.435 E-score. With ATGGTTAC the binding signal was -0.167 E-score. ATTAGGCC gave a binding signal of -0.131 E-score. CACGTTGA gave a binding signal of 0.088 E-score. CTGAATTA showed a binding signal of 0.134 E-score. GACTACTC showed a binding signal of 0.132 E-score. For ATGTAGAC, the binding signal was 0.257 E-score. In the case of ATGTTGGC, the binding signal is reported as 0.0169 E-score. Work on TCTCGACA yielded a binding signal of -0.0144 E-score. For AAATTCTC, the binding signal was 0.0375 E-score. ACGATTCA gave a binding signal of -0.00504 E-score. In the case of CAATAGAC, the binding signal is reported as 0.089 E-score. With AGTACGCA the binding signal was 0.194 E-score. CGGCTATC was tested, and the binding signal was -0.0522 E-score. Work on ATAAGTGA yielded a binding signal of 0.123 E-score. For ACTACTCG, the binding signal was 0.187 E-score. In the case of CCGGTAAA, the binding signal is reported as 0.107 E-score. With ACTAAAAC the binding signal was 0.303 E-score.
